Two compounds from PubChem BioAssay (EPA / NIEHS) can be followed below.

Read-out in experiment [1]: Transforming growth factor beta 1 (TGFb1), TGFB1 (gene 7040)
Description: BSK_KF3CT_TGFb1: BioMAP Diversity Plus: KF3CT Assay for Transforming growth factor beta 1 (TGFb1) Biomarker Activity (AID 2283072). The note with it: primary human keratinocytes with fibroblasts; actives raise or lower the signal. Summed up: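 Primary human skin cells (keratinocytes, foreskin fibroblasts) were co-cultured, exposed to test chemical and sampled at 24 h. TGF-b1 levels were measured by ELISA and fitted bidirectionally relative to DMSO.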

Read-out in experiment [2]: C-C motif chemokine 2 (Homo sapiens) (UniProt P13500)
As to the kind of experiment: BSK_KF3CT_MCP1: BioMAP Diversity Plus: KF3CT Assay for Monocyte Chemoattractant Protein 1 (MCP1/CCL2) Biomarker Activity (AID 2283073). The note with it: primary human keratinocytes with fibroblasts; actives raise or lower the signal. The essentials: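 Biomarker MCP-1 is measured by ELISA in primary human keratinocytes co-cultured with foreskin fibroblasts, 24 h after chemical treatment; DMSO serves as the negative control and activity baseline.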

Read-out in experiment [3]: Matrix Metallopeptidase 9 (MMP9), MMP9 (gene 4318)
As to the kind of experiment: BSK_KF3CT_MMP9: BioMAP Diversity Plus: KF3CT Assay for Matrix Metallopeptidase 9 (MMP9) Biomarker Activity (AID 2283074).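 For AC50: MMP9 protein level quantified by ELISA in the co-culture.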 The note with it: primary human keratinocytes with fibroblasts; actives raise or lower the signal. Summed up:
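Human keratinocyte/foreskin fibroblast co-culture; compound added; 24 h; MMP-9 by ELISA; bidirectional fit vs DMSO baseline.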

Read-out in experiment [4]: urokinase plasminogen activator (uPA), PLAU (gene 5328)
As to the kind of experiment: BSK_KF3CT_uPA: BioMAP Diversity Plus: KF3CT Assay for urokinase plasminogen activator (uPA) Biomarker Activity (AID 2283075). Conditions: primary human keratinocytes with fibroblasts; actives raise or lower the signal. Summed up:
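ELISA readout of uPA, analyzed for signal gain or loss relative to DMSO, from a human primary keratinocyte–foreskin fibroblast co-culture measured 24 h after chemical treatment.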

Read-out in experiment [5]: CD40, CD40 (gene 958)
Description: BSK_LPS_CD40: BioMAP Diversity Plus: LPS Assay for CD40 Biomarker Activity (AID 2283076). The note with it: primary human HUVEC with PBMC; actives raise or lower the signal. Summed up:
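Using a multiplexed primary human co-culture (umbilical vein endothelium plus PBMC), CD40 was read by ELISA 24 h after dosing, with cytotoxicity tracked by sulforhodamine B staining of parallel cultures and activity fitted bidirectionally versus DMSO.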

Read-out in experiment [6]: E-selectin (Homo sapiens) (UniProt P16581)
Description: BSK_LPS_Eselectin: BioMAP Diversity Plus: LPS Assay for Eselectin Biomarker Activity (AID 2283077). Conditions: primary human HUVEC with PBMC; actives raise or lower the signal. Summed up:
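Dose chemical onto LPS-driven HUVEC/PBMC co-culture; after 24 h, run ELISA for E-selectin; fit up- and down-going responses relative to DMSO control.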

Read-out in experiment [7]: Interleukin-8 (IL8), CXCL8 (gene 3576)
Description: BSK_LPS_IL8: BioMAP Diversity Plus: LPS Assay for Interleukin-8 (IL8) Biomarker Activity (AID 2283078). The note with it: primary human HUVEC with PBMC; actives raise or lower the signal. The essentials: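 In this LPS system, chemical-treated human umbilical vein endothelium/PBMC co-cultures were harvested at 24 h for IL-8 ELISA.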

The nature of experiment [8]: BSK_LPS_SRB: Viability Assessment in the BioMAP Diversity Plus: LPS Assay (AID 2283079).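 Note: total protein by sulforhodamine B absorbance as a cytotoxicity measure; measured one day after compound addition; fitted in both directions against DMSO so loss or gain of signal counts.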 The note with it: primary human HUVEC with PBMC. The essentials: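 Cytotoxicity endpoint in human endothelial–PBMC co-culture: 24 h exposure, then SRB (0.1%) staining, 560 nm read.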
Read-out in experiment [9]: Interleukin-1 alpha (IL1a), IL1A (gene 3552)
Description: BSK_LPS_IL1a: BioMAP Diversity Plus: LPS Assay for Interleukin-1 alpha (IL1a) Biomarker Activity (AID 2283080). Conditions: primary human HUVEC with PBMC; actives raise or lower the signal. Summed up: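 Primary human HUVEC and PBMC co-culture stimulated with LPS is dosed and harvested at 24 h. Both increases and decreases in ELISA-measured IL-1a are scored relative to DMSO.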

Read-out in experiment [10]: Monocyte Chemoattractant Protein-1 (MCP1), CCL2 (gene 6347)
As to the kind of experiment: BSK_LPS_MCP1: BioMAP Diversity Plus: LPS Assay for Monocyte Chemoattractant Protein-1 (MCP1) Biomarker Activity (AID 2283081).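 For AC50: secreted MCP-1 protein quantified by ELISA in culture supernatant.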 Conditions: primary human HUVEC with PBMC; actives raise or lower the signal. Summed up:
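Values derive from bidirectional fitting against DMSO of ELISA-measured MCP-1 in a human primary endothelial and mononuclear cell co-culture, 24 h after chemical addition under LPS activation.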

Experiment [11] is described as follows: BSK_LPS_PGE2: BioMAP Diversity Plus: LPS Assay for Prostaglandin E2 (PGE2) Biomarker Activity (AID 2283082). The note with it: primary human HUVEC with PBMC; actives raise or lower the signal. The essentials: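 LPS-activated HUVEC/PBMC co-culture; cmpd dosed, 24 h; PGE2 by ELISA; bidirectional fit vs DMSO; SRB (0.1%, TCA-fixed, 560 nm) in parallel plates for overt cytotox.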

Read-out in experiment [12]: Macrophage colony-stimulating factor (MCSF), CSF1 (gene 1435)
As to the kind of experiment: BSK_LPS_MCSF: BioMAP Diversity Plus: LPS Assay for Macrophage colony-stimulating factor (MCSF) Biomarker Activity (AID 2283083). Conditions: primary human HUVEC with PBMC; actives raise or lower the signal. Summed up:
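Bidirectional fit versus DMSO of ELISA-measured M-CSF in co-cultured human umbilical vein endothelial cells and PBMC, sampled 24 h after dosing.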

Read-out in experiment [13]: Tissue Factor, F3 (gene 2152)
Description: BSK_LPS_TissueFactor: BioMAP Diversity Plus: LPS Assay for Tissue Factor Biomarker Activity (AID 2283084). The note with it: primary human HUVEC with PBMC; actives raise or lower the signal. The essentials: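 Read-out: CD142 ELISA, 24 h. System: LPS-driven human endothelial/PBMC co-culture. Analysis: up- or down-signal fitted against DMSO.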

Read-out in experiment [14]: Tumor necrosis factor (Homo sapiens) (UniProt P01375)
Description: BSK_LPS_TNFa: BioMAP Diversity Plus: LPS Assay for Tumour Necrosis Factor alpha (TNFa) Biomarker Activity (AID 2283085). The note with it: primary human HUVEC with PBMC; actives raise or lower the signal. Summed up:
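Read-out is ELISA of TNFa in primary human endothelial cell–PBMC co-cultures at 24 h after compound. Activity in either direction was fitted against DMSO.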

Read-out in experiment [15]: Vascular cell adhesion molecule 1 (VCAM1), VCAM1 (gene 7412)
Description: BSK_LPS_VCAM1: BioMAP Diversity Plus: LPS Assay for Vascular cell adhesion molecule 1 (VCAM1) Biomarker Activity (AID 2283086). The note with it: primary human HUVEC with PBMC; actives raise or lower the signal. The essentials: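 HUVEC + PBMC co-culture, LPS system; compound 24 h; VCAM-1 by ELISA; bidirectional fit vs DMSO control; parallel SRB (0.1%, TCA-fixed, 560 nm) for cytotoxicity.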

Read-out in experiment [16]: CD38, CD38 (gene 952)
As to the kind of experiment: BSK_SAg_CD38: BioMAP Diversity Plus: SAg Assay for CD38 Biomarker Activity (AID 2283087). Conditions: primary human HUVEC with PBMC; actives raise or lower the signal. Summed up: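 Human HUVEC plus PBMC co-culture stimulated with superantigen; CD38 measured by ELISA 24 h after chemical dosing. Fluorescence read-out, bidirectional fit against DMSO; cytotoxicity tracked in parallel by SRB and Alamar Blue.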

Read-out in experiment [17]: CD40, CD40 (gene 958)
As to the kind of experiment: BSK_SAg_CD40: BioMAP Diversity Plus: SAg Assay for CD40 Biomarker Activity (AID 2283088). The note with it: primary human HUVEC with PBMC; actives raise or lower the signal. The essentials:
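Endpoint derived by fitting increases or decreases versus DMSO controls. CD40 is detected by fluorescence ELISA in a human vascular co-culture of endothelium and PBMC at 24 h.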

Read-out in experiment [18]: CD69, CD69 (gene 969)
As to the kind of experiment: BSK_SAg_CD69: BioMAP Diversity Plus: SAg Assay for CD69 Biomarker Activity (AID 2283089).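 For AC50: cell surface CD69 protein quantified by ELISA with fluorescence detection.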 Conditions: primary human HUVEC with PBMC; actives raise or lower the signal. The essentials: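 ELISA, fluorescence read-out: CD69 on human umbilical vein endothelial cell + PBMC co-culture, 24 h post-dosing. Gain or loss of signal fitted bidirectionally against DMSO baseline.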

Read-out in experiment [19]: Monocyte Chemoattractant Protein-1 (MCP1), CCL2 (gene 6347)
As to the kind of experiment: BSK_SAg_MCP1: BioMAP Diversity Plus: SAg Assay for Monocyte Chemoattractant Protein-1 (MCP1) Biomarker Activity (AID 2283090). Conditions: primary human HUVEC with PBMC; actives raise or lower the signal. The essentials:
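MCP-1 levels in the endothelial–PBMC SAg co-culture were quantified by ELISA at 24 h post-dosing; both increases and decreases versus DMSO scored. Cytotoxicity monitored by SRB total protein in parallel cultures.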

Read-out in experiment [20]: E-selectin (Homo sapiens) (UniProt P16581)
Description: BSK_SAg_Eselectin: BioMAP Diversity Plus: SAg Assay for Eselectin Biomarker Activity (AID 2283091). Conditions: primary human HUVEC with PBMC; actives raise or lower the signal. Summed up: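 Endpoint values derive from bidirectional fitting relative to DMSO, using ELISA-measured E-selectin in a human vascular co-culture (umbilical vein endothelium plus PBMC) sampled 24 h after dosing.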

The source made the active and inactive calls. Rule for the calls: active = hit-call score of the fitted dose curve at least 0.9, where 1 is the maximum; inactive = score below 0.9.

Chain of E-selectin (Homo sapiens) (P16581 whole entry, looked up): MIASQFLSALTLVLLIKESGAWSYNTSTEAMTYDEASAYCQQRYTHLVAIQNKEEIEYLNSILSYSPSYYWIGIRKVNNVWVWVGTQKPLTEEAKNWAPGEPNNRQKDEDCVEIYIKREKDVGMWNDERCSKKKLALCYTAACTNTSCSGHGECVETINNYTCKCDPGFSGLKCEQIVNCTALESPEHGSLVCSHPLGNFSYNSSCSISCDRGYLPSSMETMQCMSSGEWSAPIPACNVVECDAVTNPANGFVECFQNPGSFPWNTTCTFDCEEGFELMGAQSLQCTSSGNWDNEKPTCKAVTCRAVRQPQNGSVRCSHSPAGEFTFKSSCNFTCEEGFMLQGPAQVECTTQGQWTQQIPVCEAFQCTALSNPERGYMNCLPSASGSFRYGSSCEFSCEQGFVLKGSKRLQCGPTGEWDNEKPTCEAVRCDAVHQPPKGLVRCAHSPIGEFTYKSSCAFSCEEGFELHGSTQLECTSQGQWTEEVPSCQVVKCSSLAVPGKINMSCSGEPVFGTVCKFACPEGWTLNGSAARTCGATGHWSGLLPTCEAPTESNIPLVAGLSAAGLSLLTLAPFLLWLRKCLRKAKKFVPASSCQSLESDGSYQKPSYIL
Chain of Tumor necrosis factor (Homo sapiens) (P01375 whole entry, looked up): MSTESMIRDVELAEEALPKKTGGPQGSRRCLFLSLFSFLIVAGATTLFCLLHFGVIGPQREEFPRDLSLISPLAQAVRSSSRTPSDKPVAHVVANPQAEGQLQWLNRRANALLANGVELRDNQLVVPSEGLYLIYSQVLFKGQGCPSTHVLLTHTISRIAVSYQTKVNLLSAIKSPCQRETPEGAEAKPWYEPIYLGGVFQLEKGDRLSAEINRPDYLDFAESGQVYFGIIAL

Turning to `CN1CCC[C@H]1c1cccnc1`, the result in experiment [1], in [2], in experiment [3], in experiment [4], in experiment [5] and in experiment [6] was inactive. Further, the outcome in [7], in experiment [8], in experiment [9], in [10], in [11] and in experiment [12] was inactive. For the same compound, the outcome in experiment [13], in [14], in experiment [15], in experiment [16], in experiment [17] and in [18] was inactive. Moreover, the outcome in experiment [19] and in [20] was inactive.
Regarding `CCCCCCCCCCCCN1CCCC1=O`, the AC50 in [1] is 34.2 µM (active); in experiment [2], 34.3 µM (active); in experiment [3] it was 35 µM (active); in experiment [4], 36.7 µM (active); in experiment [5], 32.2 µM (active); in [6], 33.8 µM (active). Also, the AC50 in [7] was 31.3 µM (active); in experiment [8], 27.4 µM (active); in experiment [9] it was 33 µM (active); in experiment [10], 32.9 µM (active); in experiment [12], 32.6 µM (active); in experiment [15] it was 34.1 µM (active). Moreover, the AC50 is 31.3 µM (active) in [16]; 30.9 µM (active) in experiment [17]; 29.9 µM (active) in experiment [18]; 29.6 µM (active) in experiment [19]; 30.3 µM (active) in experiment [20]. Also, the result in experiment [11], in experiment [13] and in [14] was inactive.
